These results are taken from PubChem BioAssay (EPA / NIEHS).

Structures are written as SMILES. Activity calls are given as the source filed them. The calls were made as follows, unless noted: active = hit-call score of the fitted dose curve at least 0.9, where 1 is the maximum; inconclusive = response in the unintended direction; inactive = score below 0.9.

A short description of one assay: CPHEA_Stoker_NIS_Cytotoxicity: Cytotoxicity Assessment for CPHEA's Radioactive Iodide Uptake (RAIU) Assay for Sodium/Iodide Symporter (NIS) Inhibition, Stoker and Laws Labs (AID 2283897).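 As to AC50: active means loss of ATP signal versus DMSO meaning cytotoxicity.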
Settings: not given
In a few lines: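 hNIS-HEK293T-EPA cells, human NIS expressed in HEK293T, treated 2 h with chemicals (0.001–100 uM, 0.5% final DMSO). ATP content read by CellTiter-Glo luminescence; loss of signal analysed relative to DMSO.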
In the case of `Oc1ccc(C(c2ccc(O)cc2)(C(F)(F)F)C(F)(F)F)cc1`, the outcome was inactive.
The same measure, in the same setting: to `CCC(C)c1cc([N+](=O)[O-])cc([N+](=O)[O-])c1O` (stereo not drawn) belongs “inactive”; to `Cc1cc2c3c(c1)C(c1ccccc1)=N[C@@H](NC(=O)c1ccncc1)C(=O)N3CC2`, “inactive”.
Still for that read-out and setting: the value for `CCSC(=O)N(CC)C1CCCCC1` was “inactive”; that for `CC#Cc1cc(C)nc(Nc2ccccc2)n1` was “inactive”.
Still for that read-out and setting: the value for `ClC1=C(Cl)[C@]2(Cl)[C@@H]3[C@@H](Cl)[C@H]4O[C@H]4[C@@H]3C1(Cl)C2(Cl)Cl` was “inactive”.
Take `CCOP(=S)(OCC)SCSC(C)(C)C`: the result was inactive.
For `Cc1ccccc1CO[C@@H]1C[C@@]2(C(C)C)CC[C@]1(C)O2`, the outcome was inactive.
Still for that read-out and setting: the value for `O=C(O)C(F)(F)C(F)(F)C(F)(F)C(F)(F)C(F)(F)C(F)(F)C(F)(F)C(F)(F)F` was “inactive”.
The same measure, in the same setting: to `ClC(Cl)=C(c1ccc(Cl)cc1)c1ccc(Cl)cc1` belongs “inactive”.
The same measure, in the same setting: to `CCOC(=O)C(O)(c1ccc(Cl)cc1)c1ccc(Cl)cc1` belongs “inactive”; to `O=C(O)C(F)(F)C(F)(F)C(F)(F)C(F)(F)C(F)(F)C(F)(F)C(F)(F)C(F)(F)C(F)(F)F`, “inactive”.
Regarding `Cc1cccc(C)c1N`, the result was inactive.
On the same count and under the same terms, the value for `NS(=O)(=O)C(F)(F)C(F)(F)C(F)(F)C(F)(F)C(F)(F)C(F)(F)C(F)(F)C(F)(F)F` was “inactive”; that for `c1ccc(-c2ccccc2)cc1` was “inactive”; that for `CC(C)(c1ccccc1)c1ccc(O)cc1` was “inactive”.
Still for that read-out and setting: the value for `CCC(C)(c1ccc(O)cc1)c1ccc(O)cc1` was “inactive”.
Same read-out and setting: the value for `CO/C=C(/C(=O)OC)c1ccccc1COc1cccc(C(F)(F)F)n1` was “inactive”; that for `CCNc1nc(NC(C)C)nc(SC)n1` was “inactive”; that for `CC(C)(O)C(=O)Nc1ccc([N+](=O)[O-])c(C(F)(F)F)c1` was “inactive”.
For `Oc1c(Cl)c(Cl)c(Cl)c(Cl)c1Cl`, the result was inactive.
Still for that read-out and setting: to `COc1ccc(O)c(C(C)(C)C)c1` belongs “inactive”.
`ClC1=C(Cl)[C@]2(Cl)[C@@H]3[C@@H]4C[C@@H]([C@H]5O[C@@H]45)[C@@H]3[C@@]1(Cl)C2(Cl)Cl`: the outcome was inactive.
The same measure, in the same setting: the value for `O=S(=O)(O)C(F)(F)C(F)(F)C(F)(F)C(F)(F)F` was “inactive”; that for `O=S(=O)(O)C(F)(F)C(F)(F)C(F)(F)C(F)(F)C(F)(F)C(F)(F)F` was “inactive”.
In general, AC50 refers to the midpoint of the concentration-response curve, whichever way the signal moves. As to `CCC(=O)O[C@H]1CC[C@H]2[C@@H]3CCC4=CC(=O)CC[C@]4(C)[C@H]3CC[C@]12C`, the concentration at half-maximal activity (AC50) is 646 nM (active).
Turning to `CCCCCCCCCC[N+](C)(C)CCCCCCCCCC`, the result was inactive.
On the same count and under the same terms, to `O=NN(c1ccccc1)c1ccccc1` belongs “inactive”.

A further assay in a line: CEETOX_H295R_11DCORT_noMTC: CeeTox H295R High-throughput Steroidogenesis Assay for 11-Deoxycortisol (11DCORT), maximum tolerated concentration (MTC) filtered results only (AID 2283911; active = hit-call score of the fitted dose curve at least 0.9, where 1 is the maximum; inactive = score below 0.9). The settings on record: actives raise or lower the signal. In a few lines: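 Steroidogenesis was stimulated in H295R cells with 10 uM forskolin for 48 h before a 48 h chemical exposure. Secreted 11-deoxycortisol was measured by tandem mass spectrometry and fitted bidirectionally against DMSO controls.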
For `O=C(O)C(F)(F)C(F)(F)C(F)(F)C(F)(F)C(F)(F)C(F)(F)C(F)(F)C(F)(F)C(F)(F)F`, the compound was called inactive.
Still for that read-out and setting: the value for `CCCCCCOC(=O)c1ccccc1C(=O)OCCCCCC` was “inactive”; that for `Oc1c(Cl)c(Cl)c(Cl)c(Cl)c1Cl` was “inactive”.

A short description of a further assay: CEETOX_H295R_OHPREG_noMTC: CeeTox H295R High-throughput Steroidogenesis Assay for OH-Pregnenolone (OHPREG), maximum tolerated concentration (MTC) filtered results only (AID 2283912; active = hit-call score of the fitted dose curve at least 0.9, where 1 is the maximum; inactive = score below 0.9). The settings on record: actives raise or lower the signal. In a few lines:
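Readout is HPLC-MS/MS quantification of 17alpha-hydroxypregnenolone released by forskolin-stimulated H295R cells over 48 h of chemical exposure, DMSO as baseline.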
As for `O=C(O)C(F)(F)C(F)(F)C(F)(F)C(F)(F)C(F)(F)C(F)(F)C(F)(F)C(F)(F)C(F)(F)F`, the compound was called inactive.
On the same count and under the same terms, the value for `CCCCCCOC(=O)c1ccccc1C(=O)OCCCCCC` was “inactive”; that for `Oc1c(Cl)c(Cl)c(Cl)c(Cl)c1Cl` was “inactive”; that for `CCCCCCCCOC(=O)c1ccccc1C(=O)OCCCCCCCC` was “inactive”.

The nature of the next assay: CEETOX_H295R_OHPROG_noMTC: CeeTox H295R High-throughput Steroidogenesis Assay for OH-Progesterone (OHPROG), maximum tolerated concentration (MTC) filtered results only (AID 2283914; active = hit-call score of the fitted dose curve at least 0.9, where 1 is the maximum; inactive = score below 0.9). The settings on record: actives raise or lower the signal. In a few lines: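 Analysis uses all tested concentrations, without maximum-tolerated-concentration screening by MTT. H295R cells, forskolin-primed (10 uM, 48 h), receive chemical for 48 h; hormone in medium measured by HPLC-MS/MS, with bidirectional curve fitting against DMSO.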
Turning to `O=C(O)C(F)(F)C(F)(F)C(F)(F)C(F)(F)C(F)(F)C(F)(F)C(F)(F)C(F)(F)C(F)(F)F`, the call was inactive.
In the case of `CCCCCCOC(=O)c1ccccc1C(=O)OCCCCCC`, the result was inactive.
For the compound `Oc1c(Cl)c(Cl)c(Cl)c(Cl)c1Cl`, the outcome was inactive.
On the same count and under the same terms, the value for `CCCCCCCCOC(=O)c1ccccc1C(=O)OCCCCCCCC` was “inactive”.

A short description of another assay: CEETOX_H295R_CORTISOL_noMTC: CeeTox H295R High-throughput Steroidogenesis Assay for Cortisol, maximum tolerated concentration (MTC) filtered results only (AID 2283916; active = hit-call score of the fitted dose curve at least 0.9, where 1 is the maximum; inactive = score below 0.9). The settings on record: actives raise or lower the signal. In a few lines:
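H295R adrenal cells were pre-stimulated 48 h with 10 uM forskolin, then exposed 48 h to test chemical in 0.1% DMSO. Medium cortisol was measured by MTBE extraction and HPLC-MS/MS; bidirectional fit versus DMSO, concentrations not MTC-filtered.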
Take `O=C(O)C(F)(F)C(F)(F)C(F)(F)C(F)(F)C(F)(F)C(F)(F)C(F)(F)C(F)(F)C(F)(F)F`: the outcome was inactive.
Still for that read-out and setting: to `CCCCCCOC(=O)c1ccccc1C(=O)OCCCCCC` belongs “inactive”; to `Oc1c(Cl)c(Cl)c(Cl)c(Cl)c1Cl`, “inactive”.

A further assay can be described thus: CEETOX_H295R_CORTIC_noMTC: CeeTox H295R High-throughput Steroidogenesis Assay for Corticosterone (CORTIC), maximum tolerated concentration (MTC) filtered results only (AID 2283917; active = hit-call score of the fitted dose curve at least 0.9, where 1 is the maximum; inactive = score below 0.9). The settings on record: actives raise or lower the signal. An outline of the steps:
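Forskolin-stimulated (10 uM, 48 h) H295R cells are dosed 48 h with chemical in DMSO (0.1% final); corticosterone change is quantified by HPLC-MS/MS and fitted bidirectionally against DMSO, unfiltered for MTT-derived MTC.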
For the compound `O=C(O)C(F)(F)C(F)(F)C(F)(F)C(F)(F)C(F)(F)C(F)(F)C(F)(F)C(F)(F)C(F)(F)F`, the outcome was inactive.
Still for that read-out and setting: the value for `CCCCCCOC(=O)c1ccccc1C(=O)OCCCCCC` was “inactive”; that for `Oc1c(Cl)c(Cl)c(Cl)c(Cl)c1Cl` was “inactive”.

Another assay in a line: CEETOX_H295R_DOC_noMTC: CeeTox H295R High-throughput Steroidogenesis Assay for DOC, maximum tolerated concentration (MTC) filtered results only (AID 2283918; active = hit-call score of the fitted dose curve at least 0.9, where 1 is the maximum; inactive = score below 0.9). The settings on record: actives raise or lower the signal. In a few lines: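 H295R cells prestimulated 48 h with 10 uM forskolin, then exposed 48 h to test chemical (0.1% DMSO final). Medium 11-deoxycorticosterone extracted with MTBE, quantified by HPLC-MS/MS; bidirectional fit versus DMSO, concentrations not MTC-filtered.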
For `O=C(O)C(F)(F)C(F)(F)C(F)(F)C(F)(F)C(F)(F)C(F)(F)C(F)(F)C(F)(F)C(F)(F)F`, the call was inactive.
The same measure, in the same setting: the value for `CCCCCCOC(=O)c1ccccc1C(=O)OCCCCCC` was “inactive”; that for `Oc1c(Cl)c(Cl)c(Cl)c(Cl)c1Cl` was “inactive”.
